This is one part of a sample in which hits are shown more often than they occur.
PglD inh – C. jejuni PglD acetyltransferase inhibitors, primary screen, biochemical, DTNB colorimetric, single point; UDP-N-acetylbacillosamine N-acetyltransferase PglD (Campylobacter jejuni); purified PglD enzyme, DTNB colorimetric CoA detection; inhibition, % at 12.5 µM; 360,000 compounds, 0.098% hits; AID 602405, 2012; in the data active = inhibition above about 16%, passing the limit was not always enough
ERp5 inh – inhibitors of ERp5-driven insulin aggregation, primary screen, biochemical, turbidity, absorbance 650 nm, single point; 90 min; inhibition, % at 9.99 µM; 350,000 compounds, 0.05% hits;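 active = mean replicate inhibition above about 25%, with every replicate also reaching it, limit read from the data, passing the limit was not always enough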
Target sequence (Q15084 whole entry, looked up): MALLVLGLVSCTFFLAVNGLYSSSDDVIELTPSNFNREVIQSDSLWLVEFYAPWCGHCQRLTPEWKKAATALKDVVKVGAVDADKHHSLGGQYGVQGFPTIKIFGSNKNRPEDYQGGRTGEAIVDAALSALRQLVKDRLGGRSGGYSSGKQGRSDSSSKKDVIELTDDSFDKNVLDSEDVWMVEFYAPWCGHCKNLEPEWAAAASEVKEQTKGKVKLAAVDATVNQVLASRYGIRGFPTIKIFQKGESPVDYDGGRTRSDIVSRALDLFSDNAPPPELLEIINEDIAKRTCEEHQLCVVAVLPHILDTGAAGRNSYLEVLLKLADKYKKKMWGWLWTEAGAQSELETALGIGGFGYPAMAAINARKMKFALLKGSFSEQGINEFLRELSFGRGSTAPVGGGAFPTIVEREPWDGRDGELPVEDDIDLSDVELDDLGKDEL
PDI turbidity – inhibitors of human PDI, primary screen, biochemical, turbidity, single point, plate reader. PDI insulin aggregation turbidity, A650, 90 min. inhibition, % at 10 µM. 350,000 compounds, 0.052% hits;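 active = mean inhibition across replicates of 30% or more, whatever share of single replicates reach that level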
ALR inh – inhibitors of human ALR sulfhydryl oxidase, primary screen, biochemical, H2O2 detection, HRP-luminol luminescence, single point | FAD-linked sulfhydryl oxidase ALR (Homo sapiens), P55789 | AID 485317, 2010 | 290,000 compounds, 3.8% hits | purified ALR, DTT oxidation | inhibition, % (no concentration beside the values);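 active = mean replicate inhibition above about 79%, with every replicate also reaching it, limit read from the data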
ARNT-TACC3 inh – disruptors of ARNT/TACC3 protein interaction, primary screen, biochemical, AlphaScreen, single concentration | Transforming acidic coiled-coil-containing protein 3 (Homo sapiens), Q9Y6A5 | 390,000 compounds, 0.66% hits | inhibition, % at 9.99 µM | AlphaScreen His-ARNT PAS-B/GST-TACC3 binding, luminescence; TACC3 fragment carries E629A point mutation;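 active = mean inhibition of replicates at least 50% and at least half of replicates each reaching 50%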;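 also: 0% = complete ARNT plus TACC3 wells and 100% = ARNT alone without TACC3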
NRP1-CendR mod – modulators of CendR peptide binding to NRP-1, primary screen, biochemical, fluorescence polarization, uHTS. 360,000 compounds, 0.85% hits. FAM-RPARPAR peptide binding to NRP-1. Neuropilin-1 (Homo sapiens), O14786. inhibition, % at 25 µM;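 active = inhibition or corrected inhibition above about 18%, plus a signal ratio from 0.5 to 1.5, limit read from the data, passing the limit was not always enough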
An asterisk follows results filed as active; · = not tested or not shown.

SMILES	PglD inh	ERp5 inh	PDI turbidity	ALR inh	ARNT-TACC3 inh	NRP1-CendR mod
Cc1ccc2nc(C)cc(N/N=C/c3ccccc3O)c2c1	-2	-2	1	99*	2	2
COc1cc(/C=N/NC(=O)CCc2c(C)n[nH]c2C)ccc1O	-5	·	8	99*	29	-1
Cc1ccc(NC(=O)CSc2nccn2C)cc1F	5	2	9	-5	-2	9
Cc1cc(C)n2nc(SCC(=O)N3CCN(c4ccccc4)CC3)nc2n1	·	-1	12	98*	-3	-13
O=c1c(-c2cnn(-c3ccccc3)c2)coc2cc(O)ccc12	3	·	4	-1	15	0
Cc1ccc(-c2[nH]c3ccccc3c2C(C[N+](=O)[O-])c2ccco2)cc1 (stereo unspecified)	·	·	2	94*	5	-4
CCOc1ccc(N/C(SC)=C(/C#N)C(N)=O)cc1	1	·	9	1	-2	-1
C[C@H]1CN([C@@H](C)CO)C(=O)c2cccc(NC(=O)C3CCCCC3)c2O[C@H]1CN(C)C(=O)Nc1ccccc1	3	3	·	·	19	·
Clc1cc2cccnc2c2ncccc12	4	2	3	·	106*	-15
CC(C)NC(=O)Nc1ccc2c(c1)C(=O)N([C@@H](C)CO)C[C@H](C)[C@H](CN(C)C(=O)Nc1ccccc1)O2	2	-3	·	·	·	·
Cc1ccc(S(=O)(=O)N2CCC(C(=O)OCC(=O)NCCc3ccccc3)CC2)cc1C	·	8	5	-1	·	10
CN(CCCN1c2ccccc2CCc2ccccc21)CC(=O)c1ccc(Cl)cc1	·	·	·	98*	·	·
CCOC(=O)c1c(C)oc2c1c(C=NCCC(=O)O)c(O)c1ccccc12	-1	4	-7	62	18	26*
COc1ccccc1C(=O)CSc1n[nH]c(N)n1	·	·	0	40	1	0
CC1=C/C(=C(\c2cc(C)c(O)c(Br)c2)c2ccccc2S(=O)(=O)O)C=C(Br)C1=O	-4	-4	-4	·	28	46*
CCCCC/C=C\C/C=C\C/C=C\C/C=C\CCCC(=O)O	·	·	·	97*	·	·
COc1ccc(C(CC(=O)N2CCOCC2)c2c(OC)cc(OC)c3ccc(=O)oc23)cc1 (stereo unspecified)	4	-10	4	·	-4	8
O=C1CCCC/C1=N\Nc1ccc(C2CCCCC2)cc1	·	·	·	98*	·	·
CCCCC(C(=O)O)C(C)CC(=O)Nc1ccn(-c2ccccc2)n1 (stereo unspecified)	-9	·	-1	-27	0	45*
COc1ccc(/C=N/NC(=O)CNC(=O)COc2ccccc2)cc1	·	·	-13	1	-4	-5
COc1ccc(C(=O)O)cc1NC(=S)NC(=O)/C=C/c1ccc(C(C)C)cc1	3	-2	9	97*	27	-7
Cc1cc(NC(=O)CS(=O)(=O)c2c[nH]c3ccccc23)no1	0	2	8	1	2	2
O=C(C[C@@H]1C=C[C@H](NC(=O)Nc2ccc3c(c2)OCO3)[C@H](CO)O1)NCCCN1CCOCC1	-2	1	·	·	-5	·
CCN1C(=O)CC(N2CCC(C(=O)OC)CC2)C1=O (stereo unspecified)	6	·	3	2	-1	-15
O=c1[nH]c(-[n+]2ccccc2)c(/C=N/NC([S-])=Nc2ccccc2)s1	·	-1	-3	21	39	7

Bioassay records: PubChem, several laboratories
